# Source: PubChem BioAssay
# HCMV antiviral – inhibitors of human cytomegalovirus; activity change, negative = inhibition, % at 57.5 µM; AID 1259415; HFF cells, HCMV-luciferase reporter, 72 h; hits give low values; 410,000 compounds, 4.5% hits; in the data active means activity change below about -60%; inconclusive means no clear call, values can overlap the other calls; inactive means above about -39%; further: on the % scale 0 is the no-effect control and ±100 the full control effect
#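 Two compound doses tested in HFFs infected with HCMV-luciferase, MOI 1 PFU/cell, 72 h at 37C. Lysate luminescence read with OneGlo; data normalized against buffer-only and 10uM Salinomycin inhibitor controls.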
# Pf growth 48h – P. falciparum growth inhibition at 48 hours (one generation); AID 504832; P. falciparum luciferase growth in erythrocytes, 48 h; 310,000 compounds, 5.9% hits; Potency, µM (series often up to 28.7 µM), for inactives: at the highest dose activity change, negative = inhibition, hits mostly inhibitors; further: potency means the concentration at half of the fitted maximal effect; on the % scale 0 is the no-effect control and ±100 the full control effect
#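 Growth was read as firefly luciferase luminescence after a 48 h, 37 C, 5% CO2 exposure of compounds to reporter-bearing P. falciparum cultures (0.1% parasitemia, 2% hematocrit final) in Albumax-supplemented RPMI 1640.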
# Pf growth 96h – P. falciparum growth inhibition at 96 hours | Potency, µM (highest dose often 28.7 µM), inactives show top-dose activity change, negative = inhibition, usual class: inhibitors | P. falciparum luciferase reporter growth, 96 h | 320,000 compounds, 6.9% hits; further: potency means the concentration at half of the fitted maximal effect; on the % scale 0 is the no-effect control and ±100 the full control effect
#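 Two-generation exposure (96 h) targets delayed-death phenotype. Reporter parasites carrying integrated firefly luciferase, in red cells at 2% hematocrit and 0.05% parasitemia final, kept at 37 C, 5% CO2; luminescence loss indicates inhibition.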
# Shiga toxin inh – blocks Shiga toxin action in Vero cells | Vero cells, Shiga toxin protein synthesis inhibition reporter | inhibition, % at 38.7 µM | 290,000 compounds, 9.2% hits | AID 2315; in the data active means inhibition mostly above about 28%, no sharp cut-off; inactive means mostly below about 43%; further: 0% is about no effect
# CHX counter – counter-screen hit for Shiga toxin inhibitors, cycloheximide; max response, %; cell reporter, cycloheximide protein synthesis inhibition counterscreen; 300,000 compounds, 12% hits; in the data active means max response mostly above about 13%, no sharp cut-off; inactive means mostly below about 14%; further: read at 38.3 µM for the half of the compounds with a filed dose; 0% is about no effect
# HCV inh – blocks hepatitis C virus | Huh7.5.1 HCVcc-Cre infection, luciferase reporter, 44 h | Potency, µM (titrated, usually from 41.8 µM), without a hit: at the highest dose activity change, negative = inhibition, actives largely listed as inhibitors | 340,000 compounds, 3.4% hits | AID 651820; further: potency means the concentration at half of the fitted maximal effect; on the % scale 0 is the no-effect control and ±100 the full control effect
#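 HCVcc-Cre virus at an moi near 0.5 was added right after compound to cells cultured 4 h from seeding (1,000 cells/well). Luciferase activity was determined 44 h later, 15 min after substrate addition at RT.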
# * = called active by the depositor; i = inactive; ? = inconclusive; . = not tested or not shown; [ ] = dose if it differs, or a comment. Shown are actives, neighbours in structure and some others; about 21% of the full set was active somewhere. Unless noted, the call rests on the fitted dose curve; in most records, active means well fitted inhibition curve with a large enough effect; inconclusive means small, poorly fitted or top-dose-only effect, or another doubt; inactive means no such curve, though single readings can be large or run the other way.
SMILES,HCMV antiviral,Pf growth 48h,Pf growth 96h,Shiga toxin inh,CHX counter,HCV inh
O=C(CSc1ccc(F)cc1)Nc1ccccc1N1CCOCC1,-33.6,-9.9%,?,-3.2,-7.4,-2.2%
CCc1ccc(OCC(=O)N(Cc2ccc(C)cc2)Cc2ccco2)cc1,23.5,.,.,.,.,.
Cn1c(N)c(-c2nc3cccnc3n2C)sc1=S,17.9,39.2%,22.0%[5.75 µM],24.4,6.3,?
O=C(Nc1ccc(C(=O)OCc2cc(=O)n3nc(C4CC4)sc3n2)cc1)c1ccccc1,6.2,.,.,.,.,.
CCOc1nc2cccc(C(=O)OC(C)OC(=O)OC3CCCCC3)c2n1Cc1ccc(-c2ccccc2-c2nn[nH]n2)cc1 (stereo unspecified),-85.5*,.,.,.,.,.
COc1ccc(C(=O)N(CC(=O)Nc2sc(C)c(C)c2C(N)=O)C2CCCC2)cc1,4.9,?,-2.5%,32.6,22.9*,-11.3%
CC(=O)NC(CC(C)C)C(=O)O (stereo unspecified),-10.5,.,.,.,.,17.3%
COc1ccccc1NS(=O)(=O)c1ccc(NC(=O)c2ccncc2)cc1,-22.0,-27.3%,-0.3%,-5.9,3.1,?
[N-]=[N+]=NC[C@H](c1ccccc1)N1CCN(Cc2ccccc2)CCC1=O,-33.8,0.0%,?,-4.6,-1.0,0.7%
CCOC(=O)c1sc(NC(=O)c2ccc(C)s2)cc1C,-8.3,161.8%,0.0%,68.5*,65.1*,?
O=C(NC1CC(=O)N(c2cccc(F)c2)C1)N1CCN(C(=O)c2ccco2)CC1 (stereo unspecified),2.8,7.2%,27.3%,.,.,14.7%
COc1cc(CNC(C)c2ccccc2)cc(Br)c1OCc1ccccc1 (stereo unspecified),-30.9,?,?,-14.4,-3.9,?
Nc1ncc([N+](=O)[O-])cc1Br,-30.3,37.0%,64.0%,-10.1,-0.8,-1.4%
Cc1cc(NCCCn2ccnc2)n2nc(-c3ccc(F)cc3)cc2n1,95.6,4.15µM*,-3.7%[5.75 µM],29.2*,20.3*,?
COc1cccc(/C=C2/SC(=S)N(CCC(=O)N3CCOCC3)C2=O)c1,-4.2,?,42.4%,-3.8,-3.7,?
N#Cc1c(N)nc2c(c1-c1ccncc1)CCCCC2,1.4,?,7.38µM*,1.3,-7.0,-23.0%
Cc1cccc(-c2nnc(SCCC(=O)O)o2)c1,-87.8*,.,.,.,.,.
Fc1ccccc1Cc1noc(CN2CCN(c3ccc(Cl)cn3)CC2)n1,-31.4,37.3%,?,0.3,1.0,?
CC(=O)N1CCN(c2ncnc3sc(-c4ccccc4)cc23)CC1,-18.7,16.7%,?,-25.7,7.5,?
O=S(=O)(NCCc1ccccn1)c1ccc(OC(F)(F)F)cc1,-7.9,-4.6%,23.3%,-9.3,8.8,-9.0%
Cc1cc(N2CCCCC2)nc2ccccc12,?,17.9%,-26.8%,19.0,11.3*,14.8%
COc1ccccc1CN1CCN(S(=O)(=O)c2ccc(C)cc2)CC1,20.5,.,.,.,.,-10.1%
COc1ccc(Oc2nc(C(F)(F)F)nc3ccccc23)cc1,?,-15.0%,3.4%,13.2,8.5,-8.6%
O=C(NCc1ccc2c(c1)CCN2C(=O)c1ccccc1)c1ccco1,-5.6,.,.,.,.,.
Cc1cc2cc(CNC(=S)Nc3ccc(OC(F)(F)F)cc3)ccc2[nH]1,-75.1*,1.4%,2.5%,-11.5,-3.7,-27.3%[8.37 µM]
Cc1ccc(OC(=O)c2sc3ncn(C)c(=O)c3c2C)cc1,-34.6,339.0%,?,141.6*,41.0*,?
O=S(=O)(Nc1ccc(F)cc1F)c1ccc(Br)s1,6.6,.,.,.,.,.
Cc1nn(Cc2ccc(Cl)cc2)c(C)c1NC(=O)Cn1nc([N+](=O)[O-])c(Cl)c1C,100.7,-19.5%,?,-4.2,-2.5,3.16µM*
CN(C)c1ccc(C2=NOC(CN3C(=O)c4ccccc4S3(=O)=O)C2)cc1 (stereo unspecified),71.2,34.5%,-17.1%,70.6*,55.5*,-37.5%
CCCC(=O)N(Cc1cc2ccccc2[nH]c1=O)c1ccccc1OC,-19.0,.,.,4.8,11.0,-3.4%
